CHO-K1 Ca PAM: M1 PAM counterscreen hit in parental CHO-K1 cells. activation, % at 3 µM. 360,000 compounds, 0.02% hits. ATP EC20, Fluo-8 calcium fluorescence; 0% at ATP EC20, 100% at ATP max;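 active means activation above the run cutoff, the mean activation of all test compounds plus 3 SD, cut at about 40% in these data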;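 further: peak over basal fluorescence ratio in a 140 s read after ATP addition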
M1 antag: antagonists of human M1 muscarinic receptor; CHO-K1 hM1, Fluo-8 calcium fluorescence, ACh EC80 antagonist; inhibition, % at 3 µM; 360,000 compounds, 1.3% hits; P11229;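 active means percent inhibition above its own plate's cutoff, namely the mean of that plate's compound wells plus 3 SD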;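 further: peak over basal fluorescence ratio during 140 s after agonist addition; 0% = ACh EC80 plus DMSO and 100% = DMSO alone without agonist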
Target sequence (P11229 whole entry, looked up): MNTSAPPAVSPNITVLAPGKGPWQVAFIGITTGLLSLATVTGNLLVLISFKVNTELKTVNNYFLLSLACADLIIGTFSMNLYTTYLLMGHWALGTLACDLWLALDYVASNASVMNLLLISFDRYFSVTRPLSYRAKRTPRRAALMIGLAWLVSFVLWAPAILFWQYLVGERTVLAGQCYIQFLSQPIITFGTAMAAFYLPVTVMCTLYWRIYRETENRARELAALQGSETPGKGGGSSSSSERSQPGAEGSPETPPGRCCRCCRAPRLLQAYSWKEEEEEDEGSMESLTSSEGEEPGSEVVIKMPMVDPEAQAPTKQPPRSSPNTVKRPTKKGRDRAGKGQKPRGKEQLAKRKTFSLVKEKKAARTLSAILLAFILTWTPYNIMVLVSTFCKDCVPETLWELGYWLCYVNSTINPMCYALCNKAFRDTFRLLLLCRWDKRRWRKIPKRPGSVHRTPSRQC
CHO-K1 Ca antag: M1 antagonist counterscreen hit in parental CHO-K1 cells; ATP-induced calcium, Fluo-8 fluorescence; inhibition, % at 3 µM; 360,000 compounds, 0.6% hits; AID 602250;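 active means inhibition above a per-plate cutoff, the plate's mean sample inhibition plus 3 SD, cut at about 24% in these data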;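 further: 0% = DMSO plus EC80 ATP and 100% = DMSO alone without ATP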
CHRM1 PAM: human CHRM1 positive allosteric modulation; P11229; CHO-K1 hM1, Fluo-8 calcium fluorescence, ACh EC20; 0% = ACh EC20, 100% = maximal ACh; activation, % at 3 µM; 360,000 compounds, 0.088% hits; in the data active means activation above about 19%, passing the limit was not always enough
M1 ag parental: nonselective activator or artifact in parental CHO-K1 cells; Fluo-8 calcium fluorescence; scaled to maximal ATP response, vehicle zero; activation, % at 3 µM; 360,000 compounds, 0.48% hits; in the data active means activation above about 15%;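 further: untransfected CHO-K1 host cells lacking M1 receptor as counterscreen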
M1 ag: agonists of human M1 muscarinic receptor | P11229 | CHO-K1 hM1, Fluo-8 calcium fluorescence, agonist mode; 0% DMSO, 100% acetylcholine EC100 | activation, % at 3 µM | 360,000 compounds, 0.33% hits | AID 588814;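 active means activation above the run's mean compound activation plus 3 SD, cut at about 16% in these data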;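 further: peak over basal fluorescence ratio within a 140 s kinetic read after compound addition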
Numbers without * were called inactive. Rows were chosen to be rich in hits. Some 2.4% of all compounds tested hit in one or more screens of this group.

SMILES	CHO-K1 Ca PAM	M1 antag	CHO-K1 Ca antag	CHRM1 PAM	M1 ag parental	M1 ag
Cc1ccc(S(=O)(=O)NC(Cc2ccccc2)C(=O)O)cc1C (stereo not drawn)	5	-14	-3	9	0	-3
CCOC(=O)Nc1cc(N)ncn1	0	1	-3	2	0	-1
CCOC(=O)c1c(C)[nH]c(C)c1C(=O)COC(=O)C1CC(=O)N(CCc2ccccc2)C1 (stereo not drawn)	23	-18	-12	10	1	-4
COc1ccc(CCNC(=O)C2CC2)cc1	-22	-8	28*	7	0	1
CC(C)C[C@H]1CNC(=S)N1CC1CCN(CCCC2CCCC2)CC1	9	75*	-15	-31	1	-11
COc1ccc(S(=O)(=O)N2CCC(N3CCN(Cc4ccccc4)CC3)CC2)cc1	12	84*	-11	-35	0	-13
Cc1ccc(NC(=O)C2(C)CCCN(C(C)C)C2)cc1C (stereo not drawn)	-7	-2	6	6	0	-4
COc1ccc(NC2=Nc3cccc4cccc2c34)cc1	7	7	-6	-12	4	19*
COc1ccc(Cl)cc1C(=O)NNC(=O)c1[nH]c(C)c(C(C)=O)c1C	7	-14	-14	0	1	-6
O=[N+]([O-])c1cccc(NC(=S)NCCc2ccccc2)c1	-10	8	31*	-12	12	-1
C[N+](C)(C)C/C=C1/COCO1	19	96*	-7	-17	0	91*
Cc1cc(C)cc(NC(=O)COC(=O)CCn2c(C)csc2=O)c1	6	-14	-8	10	0	-2
CCC[N+](CC#CCO)(CC#Cc1ccccc1)CCC	18	-18	-5	12	1	-6
C[C@H](CO)N1C[C@H](C)[C@@H](CN(C)S(=O)(=O)c2ccccc2)Oc2ccc(NC(=O)CCC(F)(F)F)cc2C1=O	-4	77*	-4	-31	0	-11
Cc1nonc1NC(=O)CSc1nc2ccc(Cl)cc2[nH]1	-3	-7	34*	3	12	1
C/C(=N\n1c(C)nc2ccccc2c1=O)c1ccc(C)o1	-1	-10	-6	28*	0	-1
O=C(Nc1ccc(Cl)cc1)N1CCC(c2nc(-c3ccc(F)cc3)no2)CC1	-12	58*	16	-33	12	-4
O=C1C(=Cc2cn(-c3ccccc3)nc2-c2ccc(OCc3ccccc3)cc2)SC(=S)N1CCS(=O)(=O)O	4	-23	-3	12	2	-2
Cc1ccc2nc(-c3ccccc3)cc(C(=O)NCCCn3ccnc3)c2c1	10	-5	1	6	3	-5
O=c1c2cc(F)ccc2sn1-c1ccccc1	10	5	-9	1	19*	10
CC1=CN2C(=NC(=O)CC2(C)C(=O)N(CC(=O)NC2CCCC2)Cc2ccc(Cl)cc2)C=C1 (stereo not drawn)	20	-12	-12	9	2	-5
CCOc1c(OC(C)=O)ccc(/C=C/c2ccc3cccc(OC(C)=O)c3n2)c1[N+](=O)[O-]	11	-3	-6	4	2	-3
Cc1cc(OCC(=O)Nc2ccncc2)cc(C)c1Cl	-8	30*	16	-13	10	2
CNC(C)C(=O)NC(C(=O)N1CCCC1C(=O)Nc1ccc2ncccc2c1)C(C)C (stereo not drawn)	12	-17	-9	32*	0	2
CCCCN(C)C(=O)Cn1ncc2c3ccccc3n(CCC)c2c1=O	5	-3	-15	9	1	-5
SMILES	CHO-K1 Ca PAM	M1 antag	CHO-K1 Ca antag	CHRM1 PAM	M1 ag parental	M1 ag
Cc1ccc2c(c1)[C@H]1[C@H](CO2)[C@H](c2ccccc2)[C@]2(C)C(=O)Nc3ccc(F)cc3C(=O)N12	-6	66*	-4	-30	0	-5
CCOC(=O)C1=CCN(S(=O)(=O)c2ccc(Br)cc2)C1c1cccc(C)c1 (stereo not drawn)	3	-6	18	13	0	3
CCc1nc(SCC(=O)Nc2cc(OC)ccc2OC)c2c(C)c(C)sc2n1	-11	33*	-16	-11	0	-7
COCOc1ccc(/C=C/C(=O)c2c(OCOC)cc(OCOC)c(CC=C(C)C)c2O)cc1OCOC	-10	0	29*	11	-1	3
CCCN(C(=O)Cn1nc(C)c([N+](=O)[O-])c1C)c1c(N)n(Cc2ccccc2)c(=O)[nH]c1=O	-16	-19	-10	16	0	0
COC(=O)c1ccc(CN2CCC(n3nccc3NC(=O)C3CCCC3)CC2)cc1	-13	4	5	-8	0	21*
O=C(NC(=S)NNC(=O)c1ccccc1O)c1ccc([N+](=O)[O-])cc1	3	2	-7	3	1	-3
CCN(CC1CCCO1)C(=O)c1cc(COc2ccccc2SC)on1 (stereo not drawn)	8	-11	-7	6	2	-1
C[N+]1(CC(=O)Nc2ccc(F)cc2)CCN(C(=O)c2ccco2)CC1	22	56*	-13	-20	0	-8
CCC(C)(C)c1ccc(OCC(=O)Nc2ccncc2)cc1	4	28	13	-5	11	3
CN(C)CC/C=C1/c2ccccc2CS(=O)(=O)c2ccccc21	17	66*	-9	-27	1	-6
O=C(O)/C(=C/c1ccc(Cl)c([N+](=O)[O-])c1)c1ccc(S(=O)(=O)N2CCCCC2)s1	-3	-3	-1	0	0	-1
CCN(CC)CCN1C(=O)c2ccccc2NC1c1ccccc1F (stereo not drawn)	-1	89*	-13	-37	0	-12
O=C(O)c1ccc(CSc2nc3ccccc3c(=O)n2-c2ccccc2)cc1	26	-15	-10	8	1	-2
CCOC(=O)C1=C(O)CSC1=Nc1ccccc1	1	-7	8	8	-1	-2
c1ccc(C(c2ccccc2)N2CCN(C(c3ccccn3)c3nnnn3C3CCCC3)CC2)cc1 (stereo not drawn)	-7	6	-4	-2	0	-5
COc1ccc(CC(=O)N(Cc2ccccc2)c2ccccc2)cc1S(=O)(=O)N1CCOCC1	18	26*	-4	-9	13	2
CCCCOc1ccc(C(O)(CCN2CCOCC2)c2ccccc2)cc1 (stereo not drawn)	14	15	-16	-17	4	-10
CCCNC(=O)C1(C)CCN(C(=O)c2ccc(F)c(Cl)c2)C1 (stereo not drawn)	-8	2	-3	2	0	-4

Source: PubChem BioAssay (The Scripps Research Institute Molecular Screening Center)
